Results filed as inconclusive are left out. Calls come from the whole dose curve; as a rule, active = well fitted curve in either direction with a large enough effect (not every such curve was filed as active); inconclusive = small, poorly fitted or top-dose-only effect, or another doubt; inactive = flat fitted curve, though single readings scatter.
Experiment: NFAT Signaling Pathway (AID 444)
Settings: Jurkat NFAT-bla M1, carbachol, beta-lactamase ratio, 5 h; at 7.69 µM (top of the series)
Excerpt: NCGC Assay Overview: The nuclear factor of activated T cells (NFAT) family of transcription factors has been found primarily in most immune system cells and some other non-immune cells. NFAT plays the immunomodulatory role, primarily in T-cell activation and differentiation. NFAT target genes are also involved in the regulation of apoptosis and differentiation in non-immune cell types. The NFAT sequence was engineered to the upstream of the ?-lactamase reporter gene and transfected into Jurkat cells with co-transfection of muscarinic receptor1 [provided by Invitrogen Corp]. When an extracellular stimulus, such as carbachol, binds to the GPCR M1 receptor, it stimulates a signaling cascade that activates NFAT response element and ?-lactamase expression by phosphorylating the NFAT binding protein. This cell based ?-lactamase reporter gene assay can accurately monitor any changes occurring along the NFAT pathway, and can be used for screening small molecule inhibitor or activator upon activation by carbachol EC50 concentration. A small molecular library were screened in a titration series resulting in AC50s (can be either IC50s or EC50s).
NCGC Assay Protocol Summary: The cells were prepared in RPMI 1640 medium containing 0.1% dialyzed FBS and 25 mM HEPES at 1.6 x 10^6cell/ml. The assay was performed in 1536-well plate format as follows: 5 ul of cell preparation 23 nl of compounds 1ul of carbachol (final concentration 1 uM) Briefly centrifuge the plates and incubate at 37 °C for 5 hours 1 ul of CCF4 dye mixture Incubate the plates at RT for 1 hour Read the plate in EnVision plate reader (Ex= 405nm, and Em1=460nm and Em2=530nm). The %Activity was determined from the ratio of 460nm/530nm. Data normalization and AC50 calculations were accomplished using GeneData software.
% is set by controls: 0 for no effect and ±100 for the full control effect.

Activity change, negative = inhibition, inactive:
Cc1cn([C@H]2C[C@H](N=[N+]=[N-])[C@H](CO)O2)c(=O)[nH]c1=O 5.39%

Same assay, conditions: Jurkat NFAT-bla M1, carbachol, beta-lactamase ratio, 5 h; at 7.69 µM (top of the series) unless noted

Activity change, negative = inhibition, inactive:
CC1=NN(c2ccc(S(=O)(=O)O)cc2)C(=O)/C1=C\c1ccc(Cl)cc1 7.84%, COc1cc([C@H](O)C(=O)O)ccc1O -1.26% [at 38 µM], C#C[C@H](N)CCC(=O)O -4.34% [at 38 µM], [O-][N+](CCO)(CCO)c1ncnc2nc[nH]c12 -3.2%, CC1(CCC(=O)OC2CCCCC2)OCCO1 19.8%, c1cncc(CSc2ncnc3nc[nH]c23)c1 19.6%, Cc1cccc(CNc2nc(-c3ccc(C(=O)N(C)C)cc3)nc3ccccc23)c1 25.2%, Cc1c(Cl)cccc1NC(=O)C[C@H]1Sc2ccccc2NC1=O 7.2%, COc1ccccc1OC[C@H](O)CN1CCN(CC(=O)Nc2c(C)cccc2C)CC1 12.3% [at 38 µM], O=C1c2cc([N+](=O)[O-])ccc2-c2ccc3c4ccc5c6c(ccc(c7ccc1c2c73)c64)C(=O)c1cc([N+](=O)[O-])ccc1-5 21.7%, C/C(=N/Nc1nc(C)cc(=O)[nH]1)C(=O)O 1.78%, OC[C@@H]1NC[C@@H](O)[C@H]1O 8.18% [at 38 µM], CCc1ncc(CO)n1Cc1cccc2ccccc12 6.66%, CC(C)(C)c1ccc(OCC(=O)O)c(Cl)c1 10.5%, C[N+]1(CCCC[N+]2(C)CCCCCCC2)CCCCCCC1 -24.9%, O=C1CN2CCN(CC2)CC(=O)Nc2ccc(cc2)S(=O)(=O)c2ccc(cc2)NC(=O)CN2CCN(CC2)CC(=O)Nc2ccc(cc2)S(=O)(=O)c2ccc(cc2)N1 5.58%, C[C@H](CCC(=O)O)[C@H]1CC[C@]2(C)[C@@H]3C(=O)C[C@H]4C(C)(C)[C@@H](O)CC[C@]4(C)[C@H]3C(=O)C[C@@]12C 21.4%, O=C(O)c1ccccc1C1c2ccccc2Oc2ccccc21 4.13%, N#CC[N+]1(Cc2ccccn2)CCCC1 0.385%, Cc1ccc(S(=O)(=O)N2CCC(C(=O)O)(c3ccccc3)CC2)cc1 2.33%, C[C@H](Br)C(=O)c1ccc2cc(Br)c3ccccc3c2c1 26.1%, COc1nc(N)nc2c1ncn2[C@@H]1C[C@H](O)[C@@H](CO)O1 4.99%, C[C@@H]1C(=O)N(C)C(=O)c2nc[nH]c21 -19.2% [at 38 µM], CC1(C)CC(=O)C(C(c2cccc(O)c2O)C2C(=O)CC(C)(C)CC2=O)C(=O)C1 2.55%, CN(C)c1ccc(C(=C2C=CC(=[N+](C)C)C=C2)c2c(O)c(S(=O)(=O)O)cc3cc(S(=O)(=O)O)ccc23)cc1 -12.3%, O=C1c2ccccc2C(O)(O)[C@@]1(O)[C@]1(O)C(=O)c2ccccc2C1(O)O -0.902%, CN(C)CN1CSC(=S)N(CN(C)C)C1 1.69%, C=CCN1CCc2c(cc(O)c(O)c2Cl)[C@H](c2ccccc2)C1 -17.9% [at 38 µM], COCCn1c(=O)c(-c2cccs2)nc2cnc(Oc3ccc(OC)cc3)nc21 15.8%, Cc1c2cnccc2c(C)c2c1c1ccccc1n2CCOC(=O)c1ccccc1 -4.41%, CC(=O)N[C@H](Cc1ccc(O)cc1)C(=O)O -3.29%, Cc1ccc(N2CCN(CCC(=O)O)CC2)cc1 2.05%, CCNc1ncc2nc(CCc3ccccc3)c(=O)n(C)c2n1 -7.02%, N[C@@H](Cc1ncccn1)C(=O)O 3.63%, CC(=O)Nc1cc(CN2CCCCC2)c(O)c2ncccc12 -27.8%, CC[C@@H](Nc1ncnc2nc[nH]c12)C(=O)O -4.99%, COc1ccc(C[N+](C)(C)N)cc1OC -4.71%, S=C(S)NCCN1CCNCC1 -3.23%

Same assay, conditions: Jurkat NFAT-bla M1, carbachol, beta-lactamase ratio, 5 h; at 38 µM (top of the series)

Activity change, negative = inhibition, inactive:
Cc1cn([C@H]2C[C@H](N=[N+]=[N-])[C@H](CO)O2)c(=O)[nH]c1=O -4.43%

— PubChem BioAssay (NCATS)
